# Experimental data from PubChem BioAssay (NCATS).
# “And” between values parts separate entries of the source, which are not always exact repeats. Equal entries are not always repeated. Unmarked numbers belong to inactive results. Results filed as inconclusive are left out. The source made the active and inactive calls. Unless noted, calls come from the whole dose curve; as a rule, active = well fitted inhibition curve with a large enough effect; inconclusive = small, poorly fitted or top-dose-only effect; inactive = flat fitted curve, though single readings scatter.
# What was measured:
# [1] = Drug repurposing screens with cells derived from glioblastoma tumor samples (AID 1345199); conditions: GBM patient neurospheres viability, ATP luminescence, 48 h; note: nearly all actives have a fitted effect of over 40% in size; note: potency is the fitted concentration of half-maximal effect; for activity, negative = cell killing: % is set by controls: 0 for no effect and ±100 for the full control effect
# Procedure, shortened: (§1)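 Four patient lines of CD133+ GBM neurospheres were screened at several concentrations; hits were retested in those lines plus three slower-growing GBM lines, using 48-hour treatment and ATP-based viability.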
# astro = control astrocytes; assay: as above; conditions: viability, ATP luminescence, 48 h; series mostly up to 45.9 µM
# Procedure, shortened: as §1
# [2] = qHTS assay for small molecule activators of the human pregnane X receptor (PXR) signaling pathway (AID 720659; call rule not given here; note: 0% is about no effect); conditions: DPX-2 HepG2 CYP3A4-luciferase, 24 h; series mostly up to 92.3 µM
# [3] = target: Nuclear receptor subfamily 1 group I member 2 (Rattus norvegicus) (UniProt Q9R1A7); assay: qHTS assay for small molecule activators of the rat pregnane X receptor (rPXR) signaling pathway (AID 651751; call rule not given here; note: 0% is about no effect); conditions: rPXR reporter cells, luciferase (One-Glo), 24 h
# [4] = at 45.9 µM (top of the series), tumour line B
# [5] = at 45.9 µM (top of the series), tumour line D
# [6] = at 46 µM (top of the series), tumour line A
# [7] = at 46.1 µM (top of the series), tumour line C
# [8] = at 20 µM (top of the series), tumour line C
# [9] = at 21.2 µM (top of the series), tumour line B
# [10] = at 21.2 µM (top of the series), tumour line D
# Chain of Nuclear receptor subfamily 1 group I member 2 (Rattus norvegicus) (Q9R1A7 whole entry, looked up): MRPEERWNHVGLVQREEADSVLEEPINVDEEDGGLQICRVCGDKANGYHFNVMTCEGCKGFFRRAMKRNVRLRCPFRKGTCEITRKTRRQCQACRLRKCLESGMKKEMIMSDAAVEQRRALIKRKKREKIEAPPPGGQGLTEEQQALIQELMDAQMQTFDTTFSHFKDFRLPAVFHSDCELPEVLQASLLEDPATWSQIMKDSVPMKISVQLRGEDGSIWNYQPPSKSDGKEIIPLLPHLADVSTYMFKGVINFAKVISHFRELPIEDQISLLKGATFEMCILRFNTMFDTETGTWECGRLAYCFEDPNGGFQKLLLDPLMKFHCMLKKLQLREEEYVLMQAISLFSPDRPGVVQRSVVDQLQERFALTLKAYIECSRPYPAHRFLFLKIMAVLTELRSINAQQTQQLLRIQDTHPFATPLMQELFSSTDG
smiles,measurement,setting,value
C#CCN1CC(=O)N(COC(=O)C2C(C=C(C)C)C2(C)C)C1=O (stereo not given),"activity, negative = cell killing",[1]; [4],-9.8%
same,"activity, negative = cell killing",[1]; [5],15.2%
same,"activity, negative = cell killing",[1]; [6],-23.1%
same,"activity, negative = cell killing",[1]; [7],-15.9%
same,Potency,astro,inactive
ClC(Cl)(Cl)Cl,"activity, negative = cell killing",[1]; [4],-3.78%
same,"activity, negative = cell killing",[1]; [5],4.09%
same,"activity, negative = cell killing",[1]; [6],-14.3%
same,"activity, negative = cell killing",[1]; [7],-6.14%
same,Potency,astro,inactive
same,outcome,[2],inactive
C[C@]12C[C@H]3S[C@H]3C[C@@H]1CC[C@@H]1[C@@H]2CC[C@]2(C)[C@@H](O)CC[C@@H]12,"activity, negative = cell killing",[1]; [8],-0.246%
same,"activity, negative = cell killing",[1]; [9],-21.3%
same,"activity, negative = cell killing",[1]; [10],-16.8%
same,Potency,[1]; tumour line A,14.1 µM (active)
same,Potency,astro,inactive
CC(=O)OO,"activity, negative = cell killing",[1]; [4],-7.1%
same,"activity, negative = cell killing",[1]; [5],-0.699%
same,"activity, negative = cell killing",[1]; [6],-24.9%
same,"activity, negative = cell killing",[1]; [7],3.69%
same,Potency,astro,inactive
CCON=O,"activity, negative = cell killing",[1]; [4],-13.3%
same,"activity, negative = cell killing",[1]; [5],8.29%
same,"activity, negative = cell killing",[1]; [7],-23.8%
same,Potency,[1]; tumour line A,0.224 µM (active)
same,Potency,astro,inactive
CCOC(=O)c1ccccc1C(=O)OCC,"activity, negative = cell killing",[1]; [4],-8.14%
same,"activity, negative = cell killing",[1]; [5],-11.3%
same,"activity, negative = cell killing",[1]; [6],-28.3%
same,"activity, negative = cell killing",[1]; [7],0.324%
same,Potency,astro,inactive
same,max response,[3],2.54% and 6.22% and -3.04%
same,outcome,[2],inactive
CC1(C)S[C@@H]2[C@H](N)C(=O)N2[C@H]1C(=O)O,"activity, negative = cell killing",[1]; [8],-3.46%
same,"activity, negative = cell killing",[1]; [9],-7.3%
same,"activity, negative = cell killing",[1]; [10],-20.2%
same,"activity, negative = cell killing","[1]; at 21.3 µM (top of the series), tumour line A",-24.1%
same,Potency,astro,inactive
CCC(C)(S(=O)(=O)CC)S(=O)(=O)CC,"activity, negative = cell killing",[1]; [4],-9.18%
same,"activity, negative = cell killing",[1]; [5],-21.6%
same,"activity, negative = cell killing",[1]; [6],-5.61%
same,"activity, negative = cell killing",[1]; [7],-8.4%
same,Potency,astro,inactive
[O]=[Cd],"activity, negative = cell killing",[1]; [4],-6.73%
same,"activity, negative = cell killing",[1]; [5],0.985%
same,"activity, negative = cell killing",[1]; [6],-15%
same,"activity, negative = cell killing",[1]; [7],-5.34%
same,Potency,astro,inactive
same,max response,[3],0.17%
same,outcome,[2],inactive
CC(C)Nc1ccc(Nc2ccccc2)cc1,"activity, negative = cell killing",[1]; [7],-13.8%
same,Potency,[1]; tumour line A,11.2 µM (active)
same,Potency,[1]; tumour line B,17.8 µM (active)
same,Potency,[1]; tumour line D,20 µM (active)
same,Potency,astro,22.4 µM (active)
CN(C)[C@H](Cc1ccccc1)c1ccccc1,"activity, negative = cell killing",[1]; [4],-3.48%
same,"activity, negative = cell killing",[1]; [5],-20.8%
same,"activity, negative = cell killing",[1]; [7],-18.9%
same,Potency,[1]; tumour line A,20 µM (active)
same,Potency,astro,inactive
O=c1[nH]c(=O)n(Cl)c(=O)n1Cl,"activity, negative = cell killing",[1]; [4],-3.23%
same,"activity, negative = cell killing",[1]; [5],-0.766%
same,"activity, negative = cell killing",[1]; [6],-8.9%
same,"activity, negative = cell killing",[1]; [7],7.98%
same,Potency,astro,inactive
same,max response,[3],-4.63%
same,outcome,[2],inactive
CCC1(CC)C(=O)NC(=O)N(C)C1=O,"activity, negative = cell killing",[1]; [4],-3.71%
same,"activity, negative = cell killing",[1]; [5],-23.6%
same,"activity, negative = cell killing",[1]; [7],-31.1%
same,Potency,astro,inactive
OC[C@@H](O)[C@H]1O[C@@H]2O[C@H](C(Cl)(Cl)Cl)O[C@@H]2[C@H]1O,"activity, negative = cell killing",[1]; [4],-1.98%
same,"activity, negative = cell killing",[1]; [5],-2.86%
same,"activity, negative = cell killing",[1]; [7],-11.5%
same,Potency,astro,inactive
CC(=O)OC1CN2CCC1CC2 (stereo not given),"activity, negative = cell killing",[1]; [4],-1.18%
same,"activity, negative = cell killing",[1]; [5],12%
same,"activity, negative = cell killing",[1]; [7],-1.09%
same,Potency,astro,inactive
CC(Cc1ccccc1)NC=O (stereo not given),"activity, negative = cell killing",[1]; [4],-10.4%
same,"activity, negative = cell killing",[1]; [5],2.52%
same,"activity, negative = cell killing",[1]; [7],-28.9%
same,Potency,astro,inactive
C=CCN(C1=NCCN1)c1c(Cl)cccc1Cl,"activity, negative = cell killing",[1]; [4],-5.59%
same,"activity, negative = cell killing",[1]; [5],-0.731%
same,"activity, negative = cell killing",[1]; [7],-15.8%
same,Potency,astro,inactive
CC[N+](C)(CC)CCOC(=O)C(O)(c1ccccc1)c1ccccc1,"activity, negative = cell killing",[1]; [4],-10.1%
same,"activity, negative = cell killing",[1]; [5],-2.57%
same,"activity, negative = cell killing",[1]; [6],-29.2%
same,Potency,astro,inactive
C[C@@H](Cc1ccccc1)N(C)C,"activity, negative = cell killing",[1]; [4],-4.88%
same,"activity, negative = cell killing",[1]; [5],-10.7%
same,"activity, negative = cell killing",[1]; [7],-6.52%
same,Potency,astro,inactive
Cc1ccccc1-n1c(CF)nc2ccc(N)cc2c1=O,"activity, negative = cell killing",[1]; [4],-13.6%
same,"activity, negative = cell killing",[1]; [5],0.0058%
same,"activity, negative = cell killing",[1]; [7],-23.5%
same,Potency,astro,inactive
O=C(CS(=O)C(c1ccccc1)c1ccccc1)NO (stereo not given),"activity, negative = cell killing",[1]; [4],-1.04%
same,"activity, negative = cell killing",[1]; [6],-19.6%
same,"activity, negative = cell killing",[1]; [7],-22%
same,Potency,astro,inactive
CNC1(c2ccccc2Cl)CCCCC1=O (stereo not given),"activity, negative = cell killing",[1]; [4],-12.1% and -12.4%
same,"activity, negative = cell killing",[1]; [5],-13.4% and -12.7%
same,"activity, negative = cell killing",[1]; [7],-5.45%
same,Potency,astro,inactive
CCC1(c2ccccc2)C(=O)NC(=O)N(C(=O)c2ccccc2)C1=O (stereo not given),"activity, negative = cell killing",[1]; [4],-17.6%
same,"activity, negative = cell killing",[1]; [5],-13.8%
same,"activity, negative = cell killing",[1]; [7],-23.5%
same,Potency,astro,inactive
COC(=O)[C@@H]1[C@H]2CC[C@@H](C[C@H]1OC(=O)c1ccccc1)N2C,"activity, negative = cell killing",[1]; [4],-0.119%
same,"activity, negative = cell killing",[1]; [5],4.05%
same,"activity, negative = cell killing",[1]; [7],-3.81%
same,Potency,astro,inactive
